Assay results: PubChem BioAssay (Tox21)
Results filed as inconclusive are left out. Entries that show only a call come without a potency. Activity calls are given as the source filed them. Calls follow the shape of the dose curve; as a rule, active = well fitted cell-killing curve with a large enough effect in the repeat runs; inconclusive = weak or mixed curves, or effect the other way; inactive = flat fitted curve, though single readings scatter.

Assay: cAMP Responsive Elements (CRE) small molecule antagonists, cell-based qHTS assay: qHTS cell viability counter screen (AID 2060913); also: nearly all actives have a fitted effect of over 40% in size
Details: CRE-bla HEK293T viability, CellTiter-Glo luminescence, 5 h; series mostly up to 92.4 µM
How it was run: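 Viability of NKH477-stimulated (0.25 uM final) CRE-bla HEK293T cells is measured by CellTiter-Glo luminescence following 3 hrs compound exposure at 37 C.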
Potency is read from the fitted curve at half-maximal effect.

Row | Compound | Potency
1 | CC1=C2[C@@H]([C@H](C)CC[C@H]2/C=C(\C)C(=O)O)[C@H](O)C1 | inactive
2 | OCCCc1cccnc1 | inactive
3 | Nc1ccc(S(=O)(=O)Nc2ccccc2)cc1 | inactive
4 | C/C=C/c1ccc(OCC)c(O)c1 | inactive
5 | O=C(O)c1cc(Br)c(O)c(Br)c1 | inactive
6 | CC(=O)OCCC(C)CC(C)(C)C (stereo not given) | inactive
7 | OCC(O)CO | inactive
8 | CCCCO | inactive
9 | O=C(Nc1ccc(Cl)cc1)Nc1ccc(Cl)c(C(F)(F)F)c1 | 26.6 µM (active)
10 | COCCc1ccccn1 | inactive
11 | OCCCc1ccccc1 | inactive
12 | O=C1C(CCS(=O)c2ccccc2)C(=O)N(c2ccccc2)N1c1ccccc1 (stereo not given) | inactive
13 | COc1cc2c(cc1OC)-c1cc3ccc(OC)c(OC)c3c[n+]1CC2 | inactive
14 | C[N+](C)(C)CC(O)CCl (stereo not given) | inactive
15 | CCN(C(=O)N(CC)c1ccccc1)c1ccccc1 | inactive
16 | COc1ccc2c(c1)c1c3n2CCN(C)C3=NCC1 | inactive
17 | Cc1cscn1 | inactive
18 | COc1cc(C(=S)N2CCOCC2)cc(OC)c1OC | inactive
19 | CN(C)C(=O)COC(=O)Cc1ccc(OC(=O)c2ccc(N=C(N)N)cc2)cc1 | inactive
20 | CCCC[O][Al]([O]CCCC)[O]CCCC | inactive

Row | Compound | Potency
21 | Nc1cc(C(=O)O)c(O)c(S(=O)(=O)O)c1 | inactive
22 | OCCCO | inactive
23 | C=Cc1ccncc1 | inactive
24 | O=C(O)Cc1cn(-c2ccccc2)nc1-c1ccc(Cl)cc1 | inactive
25 | NCCc1ccn[nH]1 | inactive
26 | CC(C)(O)C(=O)c1ccccc1 | inactive
27 | C[C@@H]1C[C@H]2[C@@H]3CCC4=CC(=O)C=C[C@]4(C)[C@@]3(F)[C@@H](O)C[C@]2(C)[C@@]1(O)C(=O)COC(=O)c1ccncc1 | inactive
28 | CCCCCOC(=O)COc1cc(N2C(=O)C3=C(CCCC3)C2=O)c(F)cc1Cl | inactive
29 | O=C(OCCCCCOC(=O)c1ccccc1)c1ccccc1 | inactive
30 | CCCCN(CCO)CCCC | inactive
31 | C=CC/C=C/C/C=C/C/C=C/C | inactive
32 | OC1OC[C@@H](O)[C@H](O)[C@H]1O (stereo not given in full) | inactive
33 | C1=CCC2CC=CC2C1 (stereo not given) | inactive
34 | O=C(O)c1ccccc1NCCc1ccccc1 | inactive
35 | NCC1(Cc2noc(=O)[nH]2)CCCCC1 | inactive
36 | O=C(O)C1CCC1 | inactive
37 | CC(C)C1=CC2=CC[C@@H]3[C@](C)(CCC[C@@]3(C)C(=O)O)[C@H]2CC1 | inactive
38 | Cc1c(-c2ccccc2)oc2c(C(=O)OCCN3CCCCC3)cccc2c1=O | inactive
39 | NS(=O)(=O)c1cc2c(cc1Cl)NC(CSCc1ccccc1)=NS2(=O)=O | inactive
40 | O=C1CCCCCO1 | inactive

Assay: cAMP Responsive Elements (CRE) small molecule agonists, cell-based qHTS assay: qHTS cell viability counter screen (AID 2060914);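 also: viability read after 3 h of compound exposure; nearly all actives have a fitted effect of over 50% in size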
Details: CRE-bla HEK293T viability, CellTiter-Glo luminescence, 5 h; series mostly up to 92.4 µM
How it was run: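 Cells are seeded and incubated 18 h, treated with compounds in DMSO for 3 h, read for the bla reporter, then given CellTiter-Glo; luminescence is measured after 30 min at room temperature.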

Row | Compound | Potency
41 | CC1=C2[C@@H]([C@H](C)CC[C@H]2/C=C(\C)C(=O)O)[C@H](O)C1 | inactive
42 | OCCCc1cccnc1 | inactive
43 | Nc1ccc(S(=O)(=O)Nc2ccccc2)cc1 | inactive
44 | C/C=C/c1ccc(OCC)c(O)c1 | inactive
45 | O=C(O)c1cc(Br)c(O)c(Br)c1 | inactive
46 | CC(=O)OCCC(C)CC(C)(C)C (stereo not given) | inactive
47 | OCC(O)CO | inactive
48 | CCCCO | inactive
49 | O=C(Nc1ccc(Cl)cc1)Nc1ccc(Cl)c(C(F)(F)F)c1 | 23.7 µM (active)
50 | COCCc1ccccn1 | inactive
51 | OCCCc1ccccc1 | inactive
52 | O=C1C(CCS(=O)c2ccccc2)C(=O)N(c2ccccc2)N1c1ccccc1 (stereo not given) | inactive
53 | COc1cc2c(cc1OC)-c1cc3ccc(OC)c(OC)c3c[n+]1CC2 | inactive
54 | C[N+](C)(C)CC(O)CCl (stereo not given) | inactive
55 | CCN(C(=O)N(CC)c1ccccc1)c1ccccc1 | inactive
56 | COc1ccc2c(c1)c1c3n2CCN(C)C3=NCC1 | inactive
57 | Cc1cscn1 | inactive
58 | COc1cc(C(=S)N2CCOCC2)cc(OC)c1OC | inactive
59 | CN(C)C(=O)COC(=O)Cc1ccc(OC(=O)c2ccc(N=C(N)N)cc2)cc1 | inactive
60 | CCCC[O][Al]([O]CCCC)[O]CCCC | inactive

Row | Compound | Potency
61 | Nc1cc(C(=O)O)c(O)c(S(=O)(=O)O)c1 | inactive
62 | OCCCO | inactive
63 | C=Cc1ccncc1 | inactive
64 | O=C(O)Cc1cn(-c2ccccc2)nc1-c1ccc(Cl)cc1 | inactive
65 | NCCc1ccn[nH]1 | inactive
66 | CC(C)(O)C(=O)c1ccccc1 | inactive
67 | C[C@@H]1C[C@H]2[C@@H]3CCC4=CC(=O)C=C[C@]4(C)[C@@]3(F)[C@@H](O)C[C@]2(C)[C@@]1(O)C(=O)COC(=O)c1ccncc1 | inactive
68 | CCCCCOC(=O)COc1cc(N2C(=O)C3=C(CCCC3)C2=O)c(F)cc1Cl | inactive
69 | O=C(OCCCCCOC(=O)c1ccccc1)c1ccccc1 | inactive
70 | CCCCN(CCO)CCCC | inactive
71 | C=CC/C=C/C/C=C/C/C=C/C | inactive
72 | OC1OC[C@@H](O)[C@H](O)[C@H]1O (stereo not given in full) | inactive
73 | C1=CCC2CC=CC2C1 (stereo not given) | inactive
74 | O=C(O)c1ccccc1NCCc1ccccc1 | inactive
75 | NCC1(Cc2noc(=O)[nH]2)CCCCC1 | inactive
76 | O=C(O)C1CCC1 | inactive
77 | CC(C)C1=CC2=CC[C@@H]3[C@](C)(CCC[C@@]3(C)C(=O)O)[C@H]2CC1 | inactive
78 | Cc1c(-c2ccccc2)oc2c(C(=O)OCCN3CCCCC3)cccc2c1=O | inactive
79 | NS(=O)(=O)c1cc2c(cc1Cl)NC(CSCc1ccccc1)=NS2(=O)=O | inactive
80 | O=C1CCCCCO1 | inactive
